Assay outcomes (PubChem)
An excerpt weighted towards active compounds, which were near 3.8% of everything screened.
Mtb FBA inh = Mtb fructose-bisphosphate aldolase inhibition; purified M. tuberculosis FBA, fluorescence read-out; inhibition, % at 1 µM; hit rate 2.3% among 360,000; in the data active = inhibition above about 27%;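 note: 0% = vehicle and 100% = reference inhibitor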
Target sequence (P9WQA3 whole entry, looked up): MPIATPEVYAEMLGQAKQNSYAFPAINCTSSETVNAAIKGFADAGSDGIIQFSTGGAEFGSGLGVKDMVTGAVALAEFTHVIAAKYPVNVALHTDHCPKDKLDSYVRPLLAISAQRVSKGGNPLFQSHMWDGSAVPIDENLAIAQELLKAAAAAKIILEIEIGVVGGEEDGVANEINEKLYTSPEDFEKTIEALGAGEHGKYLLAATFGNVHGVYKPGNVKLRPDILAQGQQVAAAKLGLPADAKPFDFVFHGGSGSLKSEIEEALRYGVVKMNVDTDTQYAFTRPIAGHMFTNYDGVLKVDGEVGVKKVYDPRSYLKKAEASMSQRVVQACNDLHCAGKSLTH
GDH-TPI counter = inhibits GDH-TPI coupling enzymes, artifact for Mtb FBA screen; GDH-TPI coupled enzyme counterscreen, NADH absorbance; inhibition, % at 4.8 µM; hit rate 1.2% among 360,000; AID 588335; in the data active = inhibition above about 30%;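 note: 0% = DMSO wells and 100% = wells lacking the enzyme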
Mtb hypoxia inh = Mtb hypoxia fluorescent reporter inhibition; M. tuberculosis hypoxia-regulated fluorescent reporter, fluorescence; fluorescence inhibition, % (test concentration not listed); hit rate 0.1% among 300,000; AID 1159583; in the data active = fluorescence inhibition mostly above about 23%, no sharp cut-off; inactive = mostly below about 17%
PrP 5UTR inh = suppresses PrP 5' UTR mRNA reporter expression; inhibition, % (test concentration not listed); AID 488862; cell-based PrP 5' UTR mRNA reporter, plate reader; hit rate 0.35% among 340,000; in the data active = inhibition above about 52%; note: 0 = median of the neutral control wells
PrPC TRFRET = inhibitors of human cell surface prion protein PrPC; P04156; TR-FRET read-out; inhibition, % at 13.8 µM; hit rate 0.43% among 370,000; AID 720596; in the data active = inhibition above about 24%; note: 0% = median of the test wells and 100% = reference compound wells
Yp Topo-I inh = Y. pestis Topo-I inhibition via cleavage products | Y. pestis Topo-I cleavage product accumulation, plate reader | activity, % at 10 µM | hit rate 0.064% among 360,000; in the data active = activity above about 50%, passing the limit was not always enough
PrP 5UTR single = prion 5' UTR mRNA inhibition, cherry-pick retest; shares compounds with PrP 5UTR inh; cell-based prion protein 5' UTR reporter, plate reader; inhibition, % at 2.5 µM; hit rate 48% among 1,100; in the data active = inhibition above about 54%
The depositor's hits bear a star; ? = inconclusive; nt = not tested or not shown.

SMILES	Mtb FBA inh	GDH-TPI counter	Mtb hypoxia inh	PrP 5UTR inh	PrPC TRFRET	Yp Topo-I inh	PrP 5UTR single
CCSc1nnc(NC(=O)/C=C/c2ccco2)s1	6	24	1	-67	10	2	nt
COCCn1c(C)cc(C(=O)COC(=O)c2ccccc2Br)c1C	-2	-1	14	73*	1	23	71*
CCCc1cc(=O)[nH]c(SCC(=O)NC2CC2)n1	3	3	-7	8	2	-1	nt
COc1cccc(C=Cc2ccc3ccccc3n2)c1OC(C)=O	nt	nt	14	nt	nt	nt	nt
CN=c1scc(-c2ccccc2F)n1/N=C/c1ccc[nH]1	-5	9	nt	92*	9	-10	91*
CN(C)C=Nc1nc2ccccc2nc1N1CCCC1	20	4	8	54*	-9	-1	-3
CC(/C=C1\SC(=O)N(CCCC(=O)O)C1=O)=C\c1ccccc1	-2	6	-1	83*	-1	5	86*
CC(=O)Nc1ccc(SCC(=O)c2cc(C)n(Cc3cccs3)c2C)cc1	0	8	8	61*	3	9	36
CCn1c(C)cc(C(=O)COC(=O)c2ccccc2[N+](=O)[O-])c1C	-4	3	2	94*	nt	17	97*
COc1cc2c3cc1Oc1c(OC)c(OC)cc4c1[C@H](Cc1ccc(cc1)Oc1cc(ccc1O)C[C@H]3N(C)CC2)N(C)CC4	-2	4	nt	-21	-5	-8	nt
O=C(COc1ccc(-c2ccccc2)cc1)NN=Cc1ccccc1Br	nt	nt	-3	nt	nt	nt	nt
O=Cc1ccc(N2CCCCC2)cc1	-1	11	-21	-13	0	0	nt
COc1cc(/C=N/O)ccc1OCc1ccc(C(=O)O)cc1	3	4	nt	88*	-2	0	91*
COc1cc(SC)ccc1C(=O)Nc1ccc(Cl)cn1	-2	15	11	60*	3	2	55*
Cc1ccc(S(=O)(=O)NC(C(=O)Oc2ccc3c(C(F)(F)F)cc(=O)oc3c2)c2ccccc2)cc1 (stereo unspecified)	3	-1	nt	-26	0	-2	nt
O=C(Nc1cccc2ncccc12)c1cccnc1	0	7	11	74*	-1	-4	1
CC12CCC3C(CCC4(O)CC(O)CCC34C=NO)C1(O)CCC2C1=COC(=O)C1 (stereo unspecified)	-1	4	nt	89*	4	4	85*
Cc1cccc(C(NC(=O)OC(C)(C)C)C(=O)OC(C)(C)C)c1 (stereo unspecified)	nt	nt	-2	nt	nt	nt	nt
CCC(C)NC(=O)C1CCN(C(=O)COc2ccc3c4c(c(=O)oc3c2C)CCCC4)CC1 (stereo unspecified)	9	7	11	-3	1	2	nt
O=C(COc1ccc(Cl)cc1)NCC(=O)N/N=C/c1cccs1	2	2	nt	63*	-4	-2	-6
O=c1c2ccccc2cnn1CCOc1ccccc1	-1	-1	4	71*	-1	-3	70*
CCN(CC)c1ccc(/C=N/N=C(N)N)c(O)c1	-6	8	nt	62*	6	-18	90*
COc1ccc(Cl)cc1NC(=O)/C=C\C(=O)O	-1	1	14	70*	0	-6	-10
O=c1c2ccccc2sc2ccc(C#CC3(O)CCCCC3)cc12	19	6	-2	92*	5	-10	86*
COc1ccc(-n2ncc3c(SCC(=O)N4CCN(c5ccccc5OC)CC4)ncnc32)cc1	-2	19	12	64*	8	24	-26
COc1ccccc1-c1nnc(SCC(=O)NC2CCCCC2)o1	4	8	nt	76*	3	0	-4
CCCCCOC(=O)c1[nH]c2c(c1C)C(=O)CC(c1ccco1)C2 (stereo unspecified)	-1	1	nt	59*	nt	2	79*
COc1ccc(C=NNc2cc(OC)ncn2)cc1	nt	nt	1	nt	nt	nt	nt
COc1ccc(-c2cc3c(nn2)-c2ccccc2C3=O)cc1	0	5	5	63*	3	15	?
